According to PubChem BioAssay (NCATS):
Unmarked numbers belong to inactive results. The rule behind the calls is not given here.

Test system: HIV-1 nucleocapsid protein NCp7 (binding to TG oligonucleotide)
Assay: HIV Nucleocapsid (AID 346);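 note: potency is for inhibitors that block NC binding and lower polarization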
Conditions: HIV-1 NC / fluorescein-TGTGTGTG probe, fluorescence polarization
How it was run: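 NCp7 100 nM + fluorescein TG4xF 10 nM; Hepes pH 7.5/250mM NaCl/1uM ZnCl2/0.004% PEG 20000; 1 hr RT; FP, 45 s exposure; oligo-only wells as negative control.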
Potency is the fitted concentration of half-maximal effect.

Compound | Potency [µM]
Clc1ccccc1-c1nccc(NCCN2CCOCC2)n1 | > 20
Cc1cccc(CNc2cc(-c3ccoc3)ncn2)c1 | > 20
N#Cc1cccc(NC(=O)N2CCC3(CC2)CCN(C(=O)c2cnccn2)CC3)c1 | > 20
c1csc(CNc2ncnc3ccc(-c4ccoc4)cc23)c1 | > 20
O=C(c1csnn1)N1CCC2(CCCN(c3ccncc3)C2)CC1 | > 20
O=C(c1cccc(F)c1)N1CCC2(CC1)CN(c1ncccn1)C2 | > 20
N#CCCn1c(=O)c(-c2cc(F)cc(F)c2)nc2cnc(Oc3cccc(Cl)c3)nc21 | > 20
COCC(=O)N1CCC2(CC1)CN(c1ccccn1)C2 | > 20
COC(=O)N1CCC2(CCCN(C(c3ccccc3)c3ccccc3)C2)CC1 | > 20
CN(Cc1ccco1)c1ncncc1-c1ccccc1Cl | > 20
O=S(=O)(c1ccccc1)N1CCC[C@@]2(CCN(c3cccc(-c4ccccc4)c3)C2)C1 | > 20
O=C(c1csnn1)N1CCC2(CCCN(Cc3cc(C(F)(F)F)cc(C(F)(F)F)c3)C2)CC1 | > 20
COCCn1c(=O)c(-c2cccs2)nc2cnc(N3CCOCC3)nc21 | > 20
COc1ccc(-c2nc3cnc(Nc4cccc(OC)c4)nc3n(C)c2=O)cc1 | > 20
CN(C)C(=O)c1ccc(-c2cncnc2Nc2ccccc2)cc1 | > 20
COc1ncc2nc(-c3cn(C)c4ccccc34)c(=O)n(-c3ccccc3)c2n1 | > 20
COc1ccccc1CN1CCC2(CC1)CCN(C(=O)c1cccc(F)c1)CC2 | > 20
COc1ccccc1-c1nc(NCc2ccccc2)c2ccccc2n1 | > 20
COc1ccccc1-c1ccc2ncnc(N3CCNCC3)c2c1 | > 20
CN1CCN(c2ncc3nc(-c4cc(F)cc(F)c4)c(=O)n(C)c3n2)CC1 | > 20

Compound | Potency [µM]
COCC(=O)N1CCC2(CC1)CN(Cc1cc(C(F)(F)F)cc(C(F)(F)F)c1)C2 | > 20
Cc1ccccc1-c1nc(N2CCNCC2)c2ccccc2n1 | > 20
O=c1c(CCc2ccccc2)nc2cnc(N3CCOCC3)nc2n1-c1ccccc1 | > 20
O=C(c1cccc(F)c1)N1CCC2(CCCN(c3ccccc3)C2)CC1 | > 20
O=C(c1ccco1)N1CCC[C@@]2(CCN(C(c3ccccc3)c3ccccc3)C2)C1 | > 20
c1nc(NC2CCNCC2)c2cc(-c3ccc4c(c3)OCO4)ccc2n1 | > 20
COc1ccccc1-c1cncnc1N1CCN(C)CC1 | > 20
COc1ccc2[nH]cc(CCNc3ncnc4ccc(-c5ccc(C(=O)N(C)C)cc5)cc34)c2c1 | > 20
CS(=O)(=O)N1CCC2(CCN(c3ccccc3)CC2)CC1 | > 20
CC(=O)N1CCC[C@@]2(CCN(Cc3ccc(C#N)cc3)C2)C1 | > 20
COc1ccc(NC(=O)N2CC3(CCN(C(=O)c4c(C)noc4C)CC3)C2)cc1 | > 20
COCCNc1nc(-c2ccccc2OC)nc2ccccc12 | > 20
O=C(Oc1ccccc1)N1CCC2(CCCN(c3ccccn3)C2)CC1 | > 20
N#Cc1ccc(CN2CC[C@@]3(CCCN(C(=O)c4cccc(F)c4)C3)C2)cc1 | > 20
CN1CCN(c2ncc3nc(-c4cc(F)cc(F)c4)c(=O)n(CCc4ccccc4)c3n2)CC1 | > 20
O=C(c1cnccn1)N1CCC2(CC1)CN(Cc1ccccc1)C2 | > 20
CS(=O)(=O)N1CCC[C@@]2(CCN(C(=O)Nc3cccc(F)c3)C2)C1 | > 20
COc1cccc(Cn2c(=O)c(-c3ccc(F)cc3)nc3cnc(N4CCOCC4)nc32)c1 | > 20
O=S(=O)(c1ccccc1)N1CCC2(CCN(C(c3ccccc3)c3ccccc3)CC2)CC1 | > 20
COCC(=O)N1CCC[C@@]2(CCN(c3ccncc3)C2)C1 | > 20
